Laboratory results reported in PubChem BioAssay (NCI).
The panel holds about 83,000 compounds, 20% with a hit somewhere; the sample as a whole holds those more often.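 Values shown are percent growth following 48 h exposure of cells in 96-well plates to a single concentration of compound; below 10 was considered active.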 A number with no mark means an inactive call. The source made the active and inactive calls.

Legend:
Assay in all cases: NCI-60 one-dose screen, 48 h (100 = growth as untreated, 0 = no growth, -100 = all killed)
Conditions in all cases: 10 µM unless noted
[1] = test system: DU-145 prostate
[2] = test system: K-562 leukemia
[3] = test system: MALME-3M melanoma
[4] = test system: MDA-MB-231 breast
[5] = test system: RXF 393 renal
[6] = test system: SF-268 CNS
[7] = test system: SF-295 CNS
[8] = test system: SF-539 CNS
[9] = test system: UACC-257 melanoma
[10] = test system: M14 melanoma
[11] = test system: HCT-15 colon
[12] = test system: HT29 colon
[13] = test system: SNB-19 CNS
[14] = test system: PC-3 prostate
[15] = test system: SK-MEL-5 melanoma
[16] = test system: UACC-62 melanoma
[17] = test system: LOX IMVI melanoma
[18] = test system: SK-MEL-28 melanoma
[19] = test system: SNB-75 CNS
[20] = test system: U251 CNS

Compound	growth [1]	growth [2]	growth [3]	growth [4]	growth [5]	growth [6]	growth [7]	growth [8]	growth [9]	growth [10]	growth [11]	growth [12]	growth [13]	growth [14]	growth [15]	growth [16]	growth [17]	growth [18]	growth [19]	growth [20]
Cc1cc(NC(=O)c2cccc(C(F)(F)F)c2)ccc1-n1ccc2c(NC(=O)c3ccccc3)nccc21	112%	91.2%	99.7%	94.9%	118%	103%	102%	95.9%	101%	96.8%	92.3%	94.5%	98.4%	74.6%	101%	96.9%	101%	104%	–	–
CCc1cccc(C)c1NC(=O)c1sc2nc3c(cc2c1N)CCCCC3	13.2%	9.14% (active)	47%	35.6%	11.6%	56.5%	27%	11.1%	71.7%	3.86% (active)	27.5%	–	–	35.5%	14.2%	30.2%	45.1%	67.6%	6.57% (active)	24.1%
CN(CCNCc1ccccn1)CCNCc1ccccn1	11.3%	2.92% (active)	-21.8% (active)	1.53% (active)	-24.3% (active)	20.3%	-6% (active)	3.15% (active)	-35.8% (active)	-18.3% (active)	9.87% (active)	–	44.7%	5.04% (active)	-31.7% (active)	4.5% (active)	9.32% (active)	10.7%	12.9%	–
COc1ccc(C2=NN(C(=O)COc3ccc(Cl)cc3)C(O)(c3cc(F)c(Cl)cc3Cl)C2)cc1OC (stereo unspecified)	9.5% (active)	-66.5% (active)	6.18% (active)	30%	-90.8% (active)	4.05% (active)	75.7%	30.5%	107%	-13.4% (active)	4.88% (active)	–	62.7%	–	65.4%	52.5%	-35.6% (active)	-51.6% (active)	3.94% (active)	55.5%
C=C1C(=O)O[C@H]2[C@H]1CC/C(COC(=O)OC/C1=C/CC[C@@]3(C)O[C@H]3[C@H]3OC(=O)[C@@H](CN(C)C)[C@@H]3CC1)=C\CC[C@@]1(C)O[C@@H]21	15.3%	1.85% (active)	-34.7% (active)	-10.4% (active)	-81.5% (active)	63.1%	94.7%	-12.1% (active)	-28% (active)	-22.9% (active)	1.8% (active)	–	80.3%	72.7%	46.9%	-28.1% (active)	-72.3% (active)	-18.3% (active)	91%	60.6%
COC(=O)c1oc2c(C(C)=O)c(OCCCN(C)C)ccc2c1C	150%	73.3%	72.3%	95%	96.1%	207%	109%	124%	106%	123%	99.6%	–	103%	88.9%	103%	98.8%	95%	110%	91.3%	99.5%
NS(=O)(=O)c1ccc(Nc2nc(O)c(/C=C3\C=Nc4ccccc43)s2)cc1	110%	101%	92.7%	87.9%	111%	106%	102%	98.1%	88.7%	103%	107%	–	91.6%	–	101%	82.6%	97.3%	–	93.7%	94.6%
C=CCOc1ccc(/C(Cl)=N/N=C(\Cl)c2cc(OC)c(OC)c(OC)c2)cc1	70%	69.4%	90.9%	82.4%	58.7%	85.5%	87.9%	88.8%	53.3%	73.4%	67.3%	–	80.7%	65.1%	68.5%	64.5%	80.5%	88.1%	104%	72.8%
